# Hits are enriched below; roughly 2.3% of the tested compounds scored in any of these assays.
# Tau fluor counter = Counterscreen qHTS for Inhibitors of Tau Fibril Formation, Fluorescence Polarization | tau K18 P301L Alexa594 fluorescence, heparin fibrillization | Potency, µM (doses to about 57.7 µM), for inactives: top-dose activity change, negative = decrease | 280,000 compounds, 0.93% hits | AID 1463, 2008; also: potency is read from the fitted curve at half-maximal effect; nearly all actives have a fitted effect of over 55% in size
#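 Human K18 P301L tau (15 uM unlabeled plus 0.24 uM Alexa 594-labeled, final) in 100 mM sodium acetate pH 7 was mixed with compound and 20 uM heparin and incubated 6 hr at 37 C.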
# FBPA coupling cs = qHTS Assay for Inhibitors of Fructose-1,6-bisphosphate Aldolase from Giardia Lamblia: Coupling assay counterscreen; coupling enzyme system counterscreen, AmpLite Red fluorescence; activity change, negative = inhibition, % at 58.2 µM, hits read low; 290,000 compounds, 0.67% hits; in the data active = activity change below about -30%
#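 Activity here indicates interference with the coupling reaction, not aldolase inhibition. Compounds at 57.5 uM final met coupling enzymes for 10 min at RT; substrate and AmpLite Red detection followed, with a 525/598 nm fluorescence read after 20 min.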
# Tau ThT inhib = qHTS for Inhibitors of Tau Fibril Formation, Thioflavin T Binding; Microtubule-associated protein tau (Homo sapiens), P10636; recombinant tau K18 P301L (four-repeat tau fragment), heparin-induced fibrillization, ThT fluorescence; Potency, µM (titrated, usually from 57.4 µM), for the others: at the highest dose activity, negative = inhibition, most hits filed as inhibitors; 270,000 compounds, 2.1% hits; AID 1460, 2008; also: potency is read from the fitted curve at half-maximal effect; nearly all actives have a fitted effect of over 55% in size
# Target sequence (P10636 561-689 P618L limits assumed): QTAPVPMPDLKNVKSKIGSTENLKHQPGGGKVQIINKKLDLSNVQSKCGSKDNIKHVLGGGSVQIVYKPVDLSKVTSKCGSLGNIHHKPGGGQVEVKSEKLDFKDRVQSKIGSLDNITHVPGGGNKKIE
#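 Heparin-induced fibrillization of the P301L-mutant K18 repeat-domain fragment of human tau was followed by ThT binding in quantitative high-throughput format.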
# USP1 inh = Inhibitors of USP1/UAF1: Primary Screen; 390,000 compounds, 0.23% hits; Ubiquitin carboxyl-terminal hydrolase 1 (Homo sapiens), O94782; AID 743255, 2014; Potency, µM (titrated, usually from 57.1 µM), inactives show at the highest dose activity change, negative = inhibition, most hits filed as inhibitors; recombinant USP1/UAF1, Ub-Rhodamine cleavage fluorescence; also: potency is read from the fitted curve at half-maximal effect; nearly all actives have a fitted effect of over 60% in size
#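 USP1/UAF1 complex at 1 nM was preincubated with compound for 15 min at room temperature, then Ub-Rho substrate (150nM final) was added. Fluorescence (480/540 nm) was read kinetically, 6 reads every 60 seconds.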
# Tau FP inhib = qHTS for Inhibitors of Tau Fibril Formation, Fluorescence Polarization; Microtubule-associated protein tau (Homo sapiens), P10636; K18 P301L tau heparin fibrillization, Alexa594 FP, 6 h; Potency, µM (series often up to 57.7 µM), for the others: top-dose activity, negative = inhibition, hits mostly inhibitors; 280,000 compounds, 0.39% hits; also: potency is read from the fitted curve at half-maximal effect; nearly all actives have a fitted effect of over 55% in size
#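 FP of Alexa 594-tau after heparin (20 uM) induction. Substrate: human K18 P301L, 15 uM unlabeled, 0.24 uM labeled. Buffer 100 mM sodium acetate pH 7. 6 hr, 37 C.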
# Active calls of the source: *; ? = inconclusive; . = no result given; [ ] = remark or other dose. Unless noted, calls follow the shape of the dose curve; as a rule, active = well fitted curve in the direction sought with a large enough effect; inconclusive = small, poorly fitted or top-dose-only effect, or another doubt; inactive = no such curve, though single readings can be large; an effect the other way counts as inactive or inconclusive. % is scaled to controls: 0 for no effect and ±100 for the full control effect.
SMILES,Tau fluor counter,FBPA coupling cs,Tau ThT inhib,USP1 inh,Tau FP inhib
Cc1nc(N/N=C/c2ccc(O)cc2)c2cnn(-c3ccccc3)c2n1,?,2,?,-20%,10%
Cc1ccc(S(=O)(=O)NCc2ccc(C(=O)NC3CCC(O)CC3)cc2)cc1C (stereo not drawn),.,.,.,-6%,.
N#C/C(=C\c1c[nH]c2ccccc12)C(=O)c1ccc(O)c(O)c1,16µM*[quencher],.,10µM*,.,4%
COc1ccc(OC)c(S(=O)(=O)N2CCC(NC(=O)c3ccccc3)CC2)c1,.,-3,.,-8%,.
CC(=O)NC(Cc1ccc(F)c(F)c1)C(=O)NC1CCN(S(=O)(=O)c2ccc(C)cc2)CC1 (stereo not drawn),.,0,.,-5%,.
CCN(CC)c1ccc(C(=C2C=CC(=[N+](CC)Cc3cccc(S(=O)(=O)[O-])c3)C=C2)c2ccc(N(CC)Cc3cccc(S(=O)(=O)O)c3)cc2)cc1,.,-23,.,.,.
CCC(=O)Nc1nc(C)c(-c2csc(Nc3ccccn3)n2)s1,?,-2,14µM*,-2%,?
CCNC(=O)c1c(NC(=O)c2nc(S(=O)(=O)CC)ncc2Cl)sc2c1CCCC2,-27%,.,6.3µM*,-22%,-16%
O=C(Nc1nnc(COc2ccccc2F)s1)Nc1ccccc1F,?,1,.,-24%,14µM*
Cc1cc(C)n2[nH]c(=O)c(N=Nc3ccccc3)c2n1,1%,1,?,-12%,4%
CCCCc1nc2c(c3c1C[C@H](C)OC3)CN(C(=O)N[C@@H](C)c1ccccc1)CC2,-4%[11.6 µM],1,4%[11.5 µM],.,1%[11.6 µM]
O=C(Cc1nc2ccccc2[nH]1)c1ccc([N+](=O)[O-])cc1,?,0,16µM*,-15%,?
CS(=O)(=O)N1CCCC(C(=O)Nc2ccc(F)c(F)c2)C1 (stereo not drawn),.,.,.,-15%,.
O=C(NCC(c1ccc2c(c1)OCO2)N1CCN(c2ccccc2)CC1)C(=O)Nc1ccc(F)cc1 (stereo not drawn),-26%,.,-7%,-20%,7%
C=CCONC(=O)Cc1ccccc1,.,.,.,-2%,.
CC(C)c1ccc(NC(=S)NCCc2c[nH]c3ccccc23)cc1,11µM*[quencher],-2,?,-12%,2%
CC(C)=CCCC1(C)C=Cc2c(c(C)cc3c2[nH]c2cc(O)ccc23)O1 (stereo not drawn),5µM*[quencher],-5,28µM*,-24%,?
Cc1ccc(O)c(-c2cc(-c3cccc(F)c3)n[nH]2)c1,32µM*[quencher],-2,-12%,-10%,?
Fc1ccc2[nH]c3c(N4CCN(c5ccccc5)CC4)ncnc3c2c1,25µM*[quencher],4,?,-23%,11%
COc1ccc(NS(=O)(=O)c2ccc(OC)c(OC)c2)cc1OC,0%,5,-3%,-23%,-3%
CC(C)C[C@H](N)CSSC[C@@H](N)CC(C)C,-15%,.,5µM*,.,?
CN1CCN(Cc2c(O)ccc3occ(C(=O)c4ccccc4)c23)CC1,2%,0,-11%,-18%,14%
Cc1ccsc1/C=N/N=C1\C(=O)Nc2ccccc21,?,0,14µM*,-9%,9%
O=C(NCc1ccccc1)c1sc(=S)n2c1[nH]c(=O)c1ccccc12,?,.,14µM*,?,6%
O=C1N=C(N2CCN(c3ccccc3)CC2)S/C1=C\c1ccco1,-18%,-24,14µM*,-8%,-9%
SMILES,Tau fluor counter,FBPA coupling cs,Tau ThT inhib,USP1 inh,Tau FP inhib
COc1ccc(N=C2SCC(c3ccc([N+](=O)[O-])cc3)=NN2CCO)cc1,?,3,11µM*,?,14%
COc1ccc(-c2cc(C(=O)Nc3c(C(=O)c4ccc(C)c(F)c4)oc4ccccc34)no2)cc1,-4%,.,4%,-12%,-7%
Cc1c(C(=O)N2CCCCC2)oc2ccc(S(=O)(=O)N3CC(C)CC(C)C3)cc12 (stereo not drawn),?,0,?,-13%,20µM*
Cc1cccc(N2CCN(C(=O)c3cn4ccccc4n3)CC2C)c1 (stereo not drawn),-12%,1,-9%,-32%,?
CN1C(=O)/C(=C/c2ccc(O)c([N+](=O)[O-])c2)NC1=S,-19%,1,16µM*,-31%,12%
Cc1ccc(C(=O)c2c3ccc([N+](=O)[O-])cc3[n+]([O-])n2CCC(N)=O)cc1,.,-4,.,?,.
N#CC1=C(SCC(=O)Nc2cccc3cccnc23)NC(=O)C(C#N)C12CCCCC2 (stereo not drawn),-23%,-36*,-11%,-18%,1%
C=CC(=O)N1C/C(=C/c2ccccc2)C(=O)/C(=C\c2ccccc2)C1,.,.,.,-23%,.
Cc1cc(C)cc(NC(=O)c2ccc([N+](=O)[O-])o2)c1,-14%,-5,-19%,-17%,10%
CCc1cc(N2CCOCC2)cc2c1[nH]c1ccccc12,-29%,-43*,?,-21%,-4%
O=C1c2ccccc2C(=O)c2c1oc(C(F)(F)F)c2C(=O)c1ccccc1,?,-3,?,?,-4%
O=C1Nc2ccc([N+](=O)[O-])cc2OC1CCN1CCOCC1 (stereo not drawn),-5%,2,-16%,-29%,-2%
O=C(CSc1ncnc2scc(-c3ccc(Cl)cc3)c12)NCc1ccc2c(c1)OCO2,-10%,-33*,-3%,-26%,6%
CC(=O)c1ccc(NC(=O)c2cc(-c3ccc(C)s3)nc3ccccc23)cc1,-18%,.,10%,-7%,-6%
C=C(C)C(O)/C=C/c1ccc(C(F)(F)F)cc1 (stereo not drawn),-16%,-2,-11%,.,-2%
COc1cc(/C=C2\SC(=S)N(NC(=O)c3ccccc3O)C2=O)ccc1O,.,-1,.,?,.
COC(=O)[C@@H](NC(=O)N1CCc2nc(-c3ccccc3)c3c(c2C1)CO[C@@H](C)C3)C(C)C,3%[11.6 µM],0,6%[11.5 µM],.,-3%[11.6 µM]
CC[n+]1c(/C=C/N(C)c2ccccc2)oc2ccc(F)cc21,?,-29,14µM*,-16%,25µM*
COCCCOc1cc(NCc2ccccc2)c2ncn(C(C)C)c2c1,.,.,.,-14%,.
CC(=O)NN1C(=O)/C(=C\c2ccc(O)cc2)SC1=S,-13%,0,?,-25%,-3%
CCOC(=O)c1cc(NC(=O)Nc2ccc(Br)cc2)c(C)nc1C,?,0,11%,-19%,18µM*
O=C(O)CCN1CC2([N+](=O)[O-])C=CC(=O)C([N+](=O)[O-])(C1)C2CC(=O)c1ccccc1 (stereo not drawn),1%,-52*,11%,-7%,6%
O=C(Cc1cccs1)NC1CC(=O)N(c2ccc(Cl)cc2)C1 (stereo not drawn),-6%,.,-4%,13%,2%
Cc1cc(N=Cc2c(O)ccc3ccccc23)no1,?,-43*,22µM*,-18%,?
O=C1NC(Cc2ccccc2)C(=O)N1Cc1ccccc1 (stereo not drawn),.,.,.,-18%,.
CC1=C/C(=N\OS(=O)(=O)c2ccccc2)C(C(C)C)=CC1=O,-26%,-70*,10µM*,-19%,?
CCC12CN3CC(C)(CN(C1)C3c1c[nH]c3ccccc13)C2=O (stereo not drawn),-4%,.,7%,-25%,3%
